Test results: PubChem BioAssay AID488977 (Johns Hopkins Ion Channel Center, 2010)
Hit rate of the full screen: of about 310,000 compounds, about 1,500 (0.48%) were called active.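 The calls were made as follows: active = initial fluorescence not abnormally high and integrated response B-score, plate-corrected, over 3 SD above library mean; inactive = the rest.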 The full list was thinned out, with actives kept by preference.

molecular target: High affinity choline transporter 1 (Homo sapiens) (UniProt Q9GZV3); assay: allosteric activators of human choline transporter – cell-based, membrane potential dye, choline EC20, primary screen (AID 488977); conditions: CHT-expressing cells, at 10 µM; B-score: stronger effect = higher value, LV-AA mutant CHT in HEK293 cells unless noted; outcome: LV-AA mutant CHT in HEK293 cells unless noted
Sequence (Q9GZV3 whole entry, looked up): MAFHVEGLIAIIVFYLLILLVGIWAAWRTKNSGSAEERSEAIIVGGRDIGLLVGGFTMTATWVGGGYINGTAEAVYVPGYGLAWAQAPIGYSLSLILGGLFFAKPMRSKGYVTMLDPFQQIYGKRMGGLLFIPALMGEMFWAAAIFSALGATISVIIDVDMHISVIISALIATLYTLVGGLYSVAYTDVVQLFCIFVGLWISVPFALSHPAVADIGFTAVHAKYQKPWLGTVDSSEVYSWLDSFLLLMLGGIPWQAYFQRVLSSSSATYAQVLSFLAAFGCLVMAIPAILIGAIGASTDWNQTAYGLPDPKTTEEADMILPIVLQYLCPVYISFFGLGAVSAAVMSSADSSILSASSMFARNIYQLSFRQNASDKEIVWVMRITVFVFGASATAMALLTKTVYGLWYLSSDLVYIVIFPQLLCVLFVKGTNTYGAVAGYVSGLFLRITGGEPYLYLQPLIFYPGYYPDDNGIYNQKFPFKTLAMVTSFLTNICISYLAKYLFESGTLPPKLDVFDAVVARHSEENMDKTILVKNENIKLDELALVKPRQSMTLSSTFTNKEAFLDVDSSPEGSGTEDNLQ

Row | Compound | B-score | outcome
1 | Cc1nc2ccc(N3CCN(C)CC3)cc2nc1C | 6.37 (active) | –
2 | C/C(=N/O)c1ccc2ccc3ccccc3c2c1 | inactive | –
3 | CCCCn1c(=O)c(C(=O)Nc2ccccc2Cl)c(O)c2ccccc21 | inactive | –
4 | CN1CCN(c2cc(N3CCNCC3)ccc2[N+](=O)[O-])CC1 | 8.44 (active) | –
5 | CCN1CCN(c2ccc([N+](=O)[O-])cc2C#N)CC1 | inactive | –
6 | CCCCCn1c(=O)c(C(=O)NCc2ccccc2)c(O)c2ccccc21 | inactive | –
7 | CCCCCn1c(=O)c(C(=O)Nc2c(C)n(C)n(-c3ccccc3)c2=O)c(O)c2ccccc21 | 8.71 (active) | –
8 | C=CC12CN(C)[C@@H]3C4CO[C@H](C[C@H]41)[C@]1(C(=O)Nc4ccccc41)[C@@H]32 (stereo not given in full) | inactive | –
9 | COC(=O)C1=C(c2ccccc2)C[C@@H]2CC[C@H]1N2C(=O)N1CCCCC1 | inactive | –
10 | CC(=O)Nc1ccc(C(=O)C(Cc2ccccc2)N(C)C)cc1 (stereo not given) | inactive | –
11 | COC(=O)C1=C(c2cc3ccccc3s2)C[C@@H]2CC[C@H]1N2C(=O)NCCO | inactive | –
12 | O=[N+]([O-])c1cnc2ccc3ccccc3c2c1 | inactive | –
13 | CNCC(O)c1cc(F)c(OCc2ccccc2)c(OCc2ccccc2)c1F (stereo not given) | inactive | –
14 | O=C(N/N=C/c1c(O)n(C2CC2)c(=S)[nH]c1=O)c1ccccc1Cl | – | inactive [setting not given]
15 | COC(=O)C1=C(c2cc3ccccc3o2)C[C@@H]2CC[C@H]1N2C(=O)NC1CCCCC1 | inactive | –
